Assay results from PubChem BioAssay AID1259374 (The Scripps Research Institute Molecular Screening Center, 2018).
Hit rate of the full screen: of about 650,000 compounds, about 5,900 (0.91%) were called active. Shown is part of a subset that was picked to be rich in actives. Values without a mark were called inactive. Rule as the data show it: active = inhibition above about 50%; inactive = the rest.

target: Microphthalmia-associated transcription factor (Homo sapiens) (UniProt O75030); experiment: MITF inhibitors, primary screen, biochemical, AlphaScreen, human (AID 1259374); conditions: AlphaScreen MITF homodimerization, bead proximity signal; at 2.6 µM; active compounds read high;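 also: 0% = vehicle wells with protein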
Sequence (O75030 whole entry, looked up): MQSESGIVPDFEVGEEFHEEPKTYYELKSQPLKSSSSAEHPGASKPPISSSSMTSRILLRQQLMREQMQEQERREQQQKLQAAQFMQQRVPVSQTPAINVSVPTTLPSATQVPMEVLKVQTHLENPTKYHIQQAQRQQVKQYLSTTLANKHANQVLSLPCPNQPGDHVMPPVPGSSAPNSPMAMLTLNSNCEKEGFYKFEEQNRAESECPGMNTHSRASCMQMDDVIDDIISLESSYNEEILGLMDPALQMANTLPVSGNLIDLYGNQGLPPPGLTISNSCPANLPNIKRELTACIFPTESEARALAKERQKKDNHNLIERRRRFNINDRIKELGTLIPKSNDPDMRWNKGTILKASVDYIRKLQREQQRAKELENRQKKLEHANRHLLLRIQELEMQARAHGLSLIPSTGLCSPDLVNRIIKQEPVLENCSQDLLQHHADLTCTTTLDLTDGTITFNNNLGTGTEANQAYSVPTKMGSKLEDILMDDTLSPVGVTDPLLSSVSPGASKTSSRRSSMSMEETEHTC

Row | SMILES | inhibition
1 | CCc1ccc(C(=O)CC(c2ccccc2)C2CCCCC2=O)cc1 (configuration not stated) | 2.82%
2 | CCOc1ccccc1N1CCN(Cc2cc(OC)c(O)c([N+](=O)[O-])c2)CC1 | 55.2% (active)
3 | Cn1c(C(=O)O)c(CC(=O)Nc2ccc(F)cc2)c2ccccc21 | -7.75%
4 | C=CCN1C(=O)/C(=C\c2cc(OC)ccc2OC)C(=O)NC1=S | 18.8%
5 | C=CCc1cc(C)ccc1OCCCn1ccnc1 | 64.5% (active)
6 | Cc1[nH]c(=O)[nH]c(=O)c1S(=O)(=O)N1CCOc2ccccc21 | 5.78%
7 | COc1cccc(/C=C(\C#N)c2nc3ccc(C)cc3[nH]2)c1OC | 7.46%
8 | O=C(CSc1nc(Nc2ccc(F)cc2)c2ccccc2n1)c1ccc(Cl)cc1 | 10.1%
9 | Cc1ccc(NC(=O)c2cc3n(n2)C(C(F)(F)F)CC(c2ccc(Cl)c(Cl)c2)N3)cc1C (configuration not stated) | 12.4%
10 | OC1CCCN(Cc2cccc(Cl)c2)C1 (configuration not stated) | -10.4%
11 | CC(C)C(=O)NC(NC(=S)Nc1ccccc1C(=O)O)C(Cl)(Cl)Cl (configuration not stated) | 9.89%
12 | O=S(=O)(c1ccc(Br)cc1Cl)N1CCN(CCc2ccncc2)CC1 | 75.3% (active)
13 | COc1ccc(S(=O)(=O)N2CCN(CCNC(=O)c3ccc(-c4ccccc4)cc3)CC2)cc1 | 8.93%
14 | CC(=O)Oc1ccccc1C(=O)Nc1ccc(Cl)c(Cl)c1 | 0.46%
15 | c1ccc(CN2CCC(N=C3NN=C(c4ccc5c(c4)OCCO5)CS3)CC2)cc1 | -10.7%
16 | COc1ccccc1C(=O)N/N=C/c1ccc(O)cc1O | 23.2%
17 | Cc1cccc(N2C(=O)NC(=O)/C(=C\c3ccc(I)o3)C2=O)c1C | 57.8% (active)
18 | Cc1nccn1CC(O)COc1ccc(Br)cc1 (configuration not stated) | 4.86%
19 | CCS(=O)(=O)N1CCN(c2cccc(Cl)c2)CC1 | -3.13%
20 | CCOc1ccc(Nc2n[nH]c(C)c2[N+](=O)[O-])cc1 | -3.22%
21 | COc1cccc(CCNC(=O)CC2C(=O)NCCN2Cc2cccc(C(F)(F)F)c2)c1 (configuration not stated) | 10.1%
22 | Cc1ccc(N(C(=O)C(C)Oc2ccccc2)C2C=CS(=O)(=O)C2)cc1 (configuration not stated) | -4%
23 | CCOc1cccc(CN2CCCCC2)c1O | 12.8%

Row | SMILES | inhibition
24 | O=C(O)C1CSC(c2cccc(I)c2)N1 (configuration not stated) | 10%
25 | O=C(O)C1c2ccccc2C(=O)N(Cc2ccc(F)cc2)C1c1cccc(F)c1 (configuration not stated) | 10.8%
26 | Cn1c(-c2ccccc2)cnc1NCc1cccc(F)c1 | 38%
27 | CN(CCc1ccccn1)CC(=O)N1CCc2ccccc21 | 93% (active)
28 | COCCNC(=O)c1ccc(-c2cccc(OC)c2)nc1NCC1CC1 | -12.1%
29 | CCC(C)c1ccccc1NC(=O)CN(C)CC(=O)Nc1ccccc1SC (configuration not stated) | 89.7% (active)
30 | COc1ccc(/C(C)=N/N)cc1CN1CCCCC1 | -0.23%
31 | Cc1ccc(C)c(NCN2C(=O)CSC2=O)c1 | 17.9%
32 | O=C(NN1C(=O)c2ccccc2C1=O)c1cccc(F)c1 | 69.1% (active)
33 | CCCCC(C(=O)O)N1C(=O)/C(=C2/C(=O)N(C(C)=O)c3ccccc32)SC1=S (configuration not stated) | 6.57%
34 | COCCCNC(=O)Nc1ccc([N+](=O)[O-])cc1 | 6.26%
35 | CC(C)Nc1cc(N2CCN(c3ncccn3)CC2)c2noc3c2c1C(=O)c1ccccc1-3 | 5.09%
36 | CCN(CC)c1ccc(NC(=O)c2ccc(OC)cc2)c(C)c1 | -6.58%
37 | CCCS(=O)(=O)N1CCN(c2ccc(C)nn2)CC1 | 1.44%
38 | COc1ccccc1NC(=O)Cn1cnc2sc(C(=O)O)c(C)c2c1=O | -5%
39 | O=C(Cn1c(=O)n(Cc2ccc3c(c2)OCO3)c(=O)c2ncccc21)N1CCc2ccccc21 | 3.95%
40 | COc1ccc(Br)cc1CN1CCN(CCOCCO)CC1 | 66.6% (active)
41 | Cc1cc(OCCCCN2CCOCC2)ccc1C(C)C | 27.1%
42 | COc1cc([N+](=O)[O-])ccc1NC(=O)/C=C/c1ccc(F)cc1 | 0.43%
43 | Cc1ccc2[nH]c3nc(N/N=C/c4ccc(N(C)C)cc4)nnc3c2c1 | 15.6%
44 | COc1ccc(Cn2c(CCC(=O)Nc3cccc(SC)c3)nc3cccnc32)cc1 | -3.6%
45 | Cc1nc(NC(=O)c2cc(Br)ccc2Cl)sc1C | 53.2% (active)
46 | CC(C)Nc1cc(N2CCC3(CC2)OCCO3)c2noc3c2c1C(=O)c1ccccc1-3 | 55.8% (active)

Row | SMILES | inhibition
47 | O=C(O)CCC(=O)Nc1ccc([N+](=O)[O-])cc1 | -7.16%
48 | CC(C)n1c(N2CCOCC2)nc2c(Nc3ccc(Oc4ccccc4)cc3)ncnc21 | 9.27%
49 | COc1ccc2[nH]c3c(c2c1)CCOC31CCN(C(=O)N[C@@H](C)c2ccccc2)CC1 | -20.6%
50 | CCN(CC)CC(=O)Nc1c2c(nc3ccccc13)N(c1cccc(C)c1)CC2 | 65.6% (active)
51 | Cc1cc([N+](=O)[O-])cc2c1NC(C(=O)O)C1CC=CC21 (configuration not stated) | 24.6%
52 | CCOc1ccc2[nH]c(=O)c(CN(CCO)C(=O)c3ccco3)cc2c1 | 6.48%
53 | O=C(c1ccccc1)N1CCN(C2CCCC2)CC1 | 52.8% (active)
54 | CC1CN(c2ccc(/C=C(\C#N)c3nc4ccccc4[nH]3)o2)CC(C)O1 (configuration not stated) | -14.4%
55 | CC(=O)Nc1cccc(NC(=O)Cn2cnc3c(nnn3Cc3ccccc3F)c2=O)c1 | 11.8%
56 | C=CCNC(=O)C(=O)Nc1cc(C)ccc1OC | 12.4%
57 | c1cc2c(cc1CNc1nc(Nc3ccc(N4CCOCC4)cc3)c3ncn(C4CCCCC4)c3n1)OCO2 | 53.1% (active)
58 | COc1cc(CN2CCN(c3ccccc3OC)CC2)cc(OC)c1 | 10.9%
59 | CCOc1cc(CN2CCN(Cc3cc(OC)cc(OC)c3)C(CCO)C2)ccc1OC (configuration not stated) | 0.98%
60 | CN1CCN(CCCCOc2ccc(C#N)cc2)CC1 | 1.14%
61 | CCOC(=O)C1=C(C)N=c2s/c(=C\c3c[nH]c4ccccc34)c(=O)n2C1c1ccc(OC)c2ccccc12 (configuration not stated) | 12.2%
62 | Nc1ccc(S(=O)(=O)O)c2cc(S(=O)(=O)O)cc(O)c12 | 63.3% (active)
63 | COC(=O)c1ccccc1NS(=O)(=O)c1ccc2[nH]c(=O)ccc2c1 | 6.38%
64 | O=[N+]([O-])c1ccccc1CN1CCN(Cc2ccccc2C(F)(F)F)CC1 | 67.3% (active)
65 | COc1ccc(/C=C/c2cc[n+](C)cc2)c(OC)c1 | -10.4%
66 | CC[C@@H]1NC(=O)[C@H]2CN(C(=O)NCc3ccccc3)CCN2C1=O | 75.7% (active)
67 | COc1ccc(C(=O)Nc2ccc3scnc3c2)cc1 | -2.75%
68 | CC12CCOCC1C2C(=O)Nc1ccc(N=Nc2ccccc2)cc1 (configuration not stated) | -6.59%
69 | CN(CC(=O)Nc1ccccc1F)CC(=O)Nc1ccccc1Br | -2.33%

Row | SMILES | inhibition
70 | Cc1ccc(NC(=O)c2c(N)sc3c2CCCCC3)cc1 | -9.3%
71 | Cc1ccc(NC(=O)C2C3C=CC4(O3)C2C(=O)N(C2CCCCCCC2)C4C(=O)NC2CCCCC2)cc1Cl (configuration not stated) | -0.34%
72 | COc1cc(Br)c(/C=C2/NC(=O)N(c3cccc(Cl)c3)C2=O)cc1OC | -4.06%
73 | CC(C)CO/N=C1\C[C@@H](O)[C@@H](O)[C@@H]2[C@@H]3C(=O)N(C[C@@H]4CCCO4)C(=O)[C@@H]3CC[C@@H]12 | -23%
74 | Cc1cccc(Nc2nc(=O)[nH]nc2C)c1 | 13.2%
75 | NC(=O)c1ccccc1NC(=O)CNCc1ccco1 | -15.5%
76 | COc1cc(OC)c(OC)cc1CN1CCN(C(=O)c2ccccc2F)CC1 | 17.8%
77 | O=c1oc(-c2cccc3ncccc23)nn1Cc1cccnc1 | -6.6%
78 | CCC(C)NCC(=O)Nc1cccc(C)c1C (configuration not stated) | -0.21%
79 | CC1(C)CC(=O)C2=C(C1)N(c1cccc(Cl)c1Cl)C1=C(C(=O)CC(C)(C)C1)C2c1ccc(F)c(Br)c1 | -2.02%
80 | CCCCOC(=O)c1ccc(NC(=O)C2C3C=CC(O3)C2C(=O)O)cc1 (configuration not stated) | -9.29%
81 | Cc1nnc(N2CCC(Cc3ccccc3)CC2)c2ccccc12 | 66.8% (active)
82 | CCOc1cc2c(cc1/C=C1/NC(=O)N(CC(=O)Nc3ccccc3C)C1=O)OCO2 | 12.6%
83 | COc1cc(CN2CCCN(C)CC2)c([N+](=O)[O-])cc1OC | 14.7%
84 | CSc1cccc(NC(=O)C2C3C=CC4(O3)C2C(=O)N(C2CCCC(C)C2C)C4C(=O)NC2CCCCC2)c1 (configuration not stated) | -2.61%
85 | CCCC(C(=O)O)N1C(=O)/C(=C/C=C/c2ccco2)SC1=S (configuration not stated) | 63.6% (active)
86 | Cc1ccc(OCC(=O)N/N=C/c2cc(C)ccc2O)cc1 | 15.3%
87 | O=C(OCCN1CCOCC1)c1c(Cl)nc2sccn12 | 68.3% (active)
88 | Cc1cnc(NCc2ccc3c(c2)OCO3)nc1NCCN1CCOCC1 | 16%
89 | O=C(CSc1nn2c(=O)c3ccccc3nc2s1)c1ccccc1 | 8.41%
90 | CC(=O)Nc1cc(C(=O)NCCN2CCOCC2)cc(-n2ncc3cc(Nc4c(Cl)cccc4Cl)ccc32)c1 | -3%
91 | Cc1ccccc1S(=O)(=O)Cc1ccc(C(=O)NCCCN2CCCCCC2)o1 | -6.96%
92 | CCCCN(CC)C(=O)c1c[nH]c2ccc(S(=O)(=O)N(C)c3ccc(CC)cc3)cc2c1=O | 1.47%
